Results: the supplement of paper PMC11732987, “Enantioselective OTUD7B fragment discovery through chemoproteomics screening and high-throughput optimisation” (Communications Chemistry, 2025)
Values without a mark were called inactive.

Key:
Assay in all cases: log2 ratio of Biotin-Ahx-Ub-VS probe labelling (fragment/DMSO); higher = less target engagement (more negative = stronger competition), active = hit call of the paper (q ≤ 0.05, log2 ratio ≤ -1)
Conditions in all cases: compound concentration: 200 uM; treatment time: 3 h
OTUD6B = target: T1, OTUD6B (UniProt Q8N6M0)
T1 sequence (whole entry): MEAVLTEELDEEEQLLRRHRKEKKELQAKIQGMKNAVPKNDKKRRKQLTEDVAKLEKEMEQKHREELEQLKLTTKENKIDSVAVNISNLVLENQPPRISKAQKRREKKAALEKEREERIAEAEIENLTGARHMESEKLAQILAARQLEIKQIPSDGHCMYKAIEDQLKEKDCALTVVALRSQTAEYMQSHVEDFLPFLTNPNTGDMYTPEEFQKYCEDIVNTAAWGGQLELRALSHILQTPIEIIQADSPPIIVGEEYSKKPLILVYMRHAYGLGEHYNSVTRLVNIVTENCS
In short: (§1)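 Global-median-normalised Spectronaut label-free quantities were compared by unpaired t-test, and values are average log2 ratios of fragment over vehicle. Only proteins with ≥2 unique peptides were used. HEK293T lysate (495 µg per sample) was treated in triplicate with fragment at 200 µM or vehicle for 3 h and then with Biotin-Ahx-Ub-VS at 0.5 µM final for 1 h. Labelled DUBs were then NeutrAvidin-enriched, digested with LysC and trypsin, and run by diaPASEF LC-MS/MS.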

OTUD7B = target: T2, OTUD7B (UniProt Q6GQQ9)
T2 sequence (whole entry): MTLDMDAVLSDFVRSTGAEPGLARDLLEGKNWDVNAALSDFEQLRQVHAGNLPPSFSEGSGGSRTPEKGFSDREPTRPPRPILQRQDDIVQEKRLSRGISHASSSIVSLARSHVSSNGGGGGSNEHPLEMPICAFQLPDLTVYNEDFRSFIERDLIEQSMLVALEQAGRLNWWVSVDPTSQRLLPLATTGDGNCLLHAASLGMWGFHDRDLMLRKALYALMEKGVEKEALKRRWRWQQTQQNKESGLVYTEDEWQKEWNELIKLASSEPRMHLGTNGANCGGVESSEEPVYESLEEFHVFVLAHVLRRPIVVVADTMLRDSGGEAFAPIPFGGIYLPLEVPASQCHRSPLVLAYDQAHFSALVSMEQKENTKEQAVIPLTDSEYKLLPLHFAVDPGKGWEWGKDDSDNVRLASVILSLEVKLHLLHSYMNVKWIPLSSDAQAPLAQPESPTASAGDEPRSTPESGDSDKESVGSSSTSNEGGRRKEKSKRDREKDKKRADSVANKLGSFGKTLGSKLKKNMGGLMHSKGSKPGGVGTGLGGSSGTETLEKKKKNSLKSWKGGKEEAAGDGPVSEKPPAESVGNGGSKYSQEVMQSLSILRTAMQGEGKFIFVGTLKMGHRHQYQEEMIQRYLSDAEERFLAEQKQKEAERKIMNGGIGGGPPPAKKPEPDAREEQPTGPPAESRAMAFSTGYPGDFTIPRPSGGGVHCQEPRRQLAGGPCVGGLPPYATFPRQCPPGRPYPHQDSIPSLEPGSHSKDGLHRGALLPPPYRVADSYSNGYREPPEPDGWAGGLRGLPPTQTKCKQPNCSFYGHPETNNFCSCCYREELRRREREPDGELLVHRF
In short: as §1

PRPF8 = PRPF8 (UniProt Q6P2Q9)
In short: as §1

PSMD7 = target: T3, PSMD7 (UniProt P51665)
T3 sequence (whole entry): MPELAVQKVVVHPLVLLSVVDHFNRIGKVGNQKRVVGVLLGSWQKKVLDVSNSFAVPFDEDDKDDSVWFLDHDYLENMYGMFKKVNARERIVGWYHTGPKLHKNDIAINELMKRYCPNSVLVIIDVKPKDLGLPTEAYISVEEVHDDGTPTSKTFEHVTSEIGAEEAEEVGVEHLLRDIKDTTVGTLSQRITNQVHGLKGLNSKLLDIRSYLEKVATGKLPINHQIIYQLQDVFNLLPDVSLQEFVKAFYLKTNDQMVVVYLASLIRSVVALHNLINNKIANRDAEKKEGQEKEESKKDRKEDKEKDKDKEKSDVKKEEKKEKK
In short: as §1

UCHL1 = UCHL1 (UniProt P09936)
In short: as §1

UCHL3 = target: T4, UCHL3 (UniProt P15374)
T4 sequence (whole entry): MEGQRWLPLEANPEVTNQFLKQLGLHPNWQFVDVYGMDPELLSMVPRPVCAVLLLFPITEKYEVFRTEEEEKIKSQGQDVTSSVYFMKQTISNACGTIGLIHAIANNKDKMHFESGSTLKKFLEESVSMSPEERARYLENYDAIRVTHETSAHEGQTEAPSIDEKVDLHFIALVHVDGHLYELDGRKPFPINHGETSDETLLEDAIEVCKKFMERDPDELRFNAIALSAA
In short: as §1

UCHL5 = target: T5, UCHL5 (UniProt Q9Y5K5)
T5 sequence (whole entry): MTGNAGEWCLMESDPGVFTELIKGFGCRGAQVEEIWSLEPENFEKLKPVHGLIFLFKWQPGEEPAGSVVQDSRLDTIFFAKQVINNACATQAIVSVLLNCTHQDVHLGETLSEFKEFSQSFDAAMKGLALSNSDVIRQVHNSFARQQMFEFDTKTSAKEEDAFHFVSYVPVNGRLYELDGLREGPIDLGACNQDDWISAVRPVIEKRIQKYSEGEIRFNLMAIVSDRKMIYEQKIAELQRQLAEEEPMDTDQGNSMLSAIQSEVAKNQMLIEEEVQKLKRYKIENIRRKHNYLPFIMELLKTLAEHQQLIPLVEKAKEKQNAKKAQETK
In short: as §1

USP10 = USP10 (UniProt Q14694)
In short: as §1

USP15 = target: T6, USP15 (UniProt Q9Y4E8)
T6 sequence (whole entry): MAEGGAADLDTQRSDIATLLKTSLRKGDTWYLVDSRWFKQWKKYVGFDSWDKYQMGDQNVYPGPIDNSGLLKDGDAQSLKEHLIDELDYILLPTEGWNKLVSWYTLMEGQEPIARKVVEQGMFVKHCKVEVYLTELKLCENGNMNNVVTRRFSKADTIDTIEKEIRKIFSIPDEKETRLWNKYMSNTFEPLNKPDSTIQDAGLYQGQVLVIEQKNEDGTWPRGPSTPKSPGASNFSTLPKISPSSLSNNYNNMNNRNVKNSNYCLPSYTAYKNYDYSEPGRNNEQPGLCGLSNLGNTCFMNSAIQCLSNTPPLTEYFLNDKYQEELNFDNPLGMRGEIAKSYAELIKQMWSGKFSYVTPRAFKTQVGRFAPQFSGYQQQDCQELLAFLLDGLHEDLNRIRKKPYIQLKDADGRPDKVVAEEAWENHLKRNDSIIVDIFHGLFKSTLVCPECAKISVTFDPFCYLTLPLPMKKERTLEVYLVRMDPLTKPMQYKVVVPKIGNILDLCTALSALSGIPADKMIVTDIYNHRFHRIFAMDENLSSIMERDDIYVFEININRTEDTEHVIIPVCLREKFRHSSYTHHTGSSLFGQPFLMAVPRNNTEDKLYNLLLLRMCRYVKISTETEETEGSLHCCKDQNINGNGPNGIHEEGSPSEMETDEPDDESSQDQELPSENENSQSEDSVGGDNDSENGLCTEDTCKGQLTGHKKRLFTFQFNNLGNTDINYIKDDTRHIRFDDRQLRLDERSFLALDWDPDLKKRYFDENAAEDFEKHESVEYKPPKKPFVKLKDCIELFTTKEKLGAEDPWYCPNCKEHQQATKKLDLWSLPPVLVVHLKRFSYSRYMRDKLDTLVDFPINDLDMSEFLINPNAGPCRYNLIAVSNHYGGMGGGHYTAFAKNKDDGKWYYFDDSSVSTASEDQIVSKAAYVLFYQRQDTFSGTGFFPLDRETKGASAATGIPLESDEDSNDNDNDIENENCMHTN
In short: as §1

USP16 = USP16 (UniProt Q9Y5T5)
In short: as §1

Sequence of UCHL1 (P09936 whole entry, looked up): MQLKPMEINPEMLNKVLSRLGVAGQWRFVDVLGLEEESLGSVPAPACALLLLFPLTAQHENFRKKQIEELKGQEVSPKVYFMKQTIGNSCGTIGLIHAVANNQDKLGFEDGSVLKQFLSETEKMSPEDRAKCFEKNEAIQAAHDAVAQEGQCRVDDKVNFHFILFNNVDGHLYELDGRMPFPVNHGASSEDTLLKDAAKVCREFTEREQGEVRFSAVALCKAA
Sequence of USP16 (Q9Y5T5 whole entry, looked up): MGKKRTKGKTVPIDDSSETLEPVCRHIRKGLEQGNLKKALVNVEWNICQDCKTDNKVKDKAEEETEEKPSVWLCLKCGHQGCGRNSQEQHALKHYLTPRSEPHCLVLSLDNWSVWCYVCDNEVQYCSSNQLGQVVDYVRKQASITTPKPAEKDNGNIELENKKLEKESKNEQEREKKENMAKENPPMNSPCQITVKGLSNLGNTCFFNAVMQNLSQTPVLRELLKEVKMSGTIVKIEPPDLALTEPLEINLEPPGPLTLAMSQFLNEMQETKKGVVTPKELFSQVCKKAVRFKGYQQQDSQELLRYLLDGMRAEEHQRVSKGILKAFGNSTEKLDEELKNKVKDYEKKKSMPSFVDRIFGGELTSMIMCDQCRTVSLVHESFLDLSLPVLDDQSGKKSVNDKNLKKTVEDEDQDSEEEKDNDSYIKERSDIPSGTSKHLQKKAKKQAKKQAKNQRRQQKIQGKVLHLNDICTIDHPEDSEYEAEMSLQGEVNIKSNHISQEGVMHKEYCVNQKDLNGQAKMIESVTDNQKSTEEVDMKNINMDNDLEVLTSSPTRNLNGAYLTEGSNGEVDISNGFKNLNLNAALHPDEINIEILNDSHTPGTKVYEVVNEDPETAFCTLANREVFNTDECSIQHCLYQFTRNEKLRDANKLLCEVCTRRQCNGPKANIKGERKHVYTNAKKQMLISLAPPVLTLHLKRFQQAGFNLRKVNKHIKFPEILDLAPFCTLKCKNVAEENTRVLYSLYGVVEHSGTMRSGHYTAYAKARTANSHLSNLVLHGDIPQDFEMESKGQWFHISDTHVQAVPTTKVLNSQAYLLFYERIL
Sequence of USP10 (Q14694 whole entry): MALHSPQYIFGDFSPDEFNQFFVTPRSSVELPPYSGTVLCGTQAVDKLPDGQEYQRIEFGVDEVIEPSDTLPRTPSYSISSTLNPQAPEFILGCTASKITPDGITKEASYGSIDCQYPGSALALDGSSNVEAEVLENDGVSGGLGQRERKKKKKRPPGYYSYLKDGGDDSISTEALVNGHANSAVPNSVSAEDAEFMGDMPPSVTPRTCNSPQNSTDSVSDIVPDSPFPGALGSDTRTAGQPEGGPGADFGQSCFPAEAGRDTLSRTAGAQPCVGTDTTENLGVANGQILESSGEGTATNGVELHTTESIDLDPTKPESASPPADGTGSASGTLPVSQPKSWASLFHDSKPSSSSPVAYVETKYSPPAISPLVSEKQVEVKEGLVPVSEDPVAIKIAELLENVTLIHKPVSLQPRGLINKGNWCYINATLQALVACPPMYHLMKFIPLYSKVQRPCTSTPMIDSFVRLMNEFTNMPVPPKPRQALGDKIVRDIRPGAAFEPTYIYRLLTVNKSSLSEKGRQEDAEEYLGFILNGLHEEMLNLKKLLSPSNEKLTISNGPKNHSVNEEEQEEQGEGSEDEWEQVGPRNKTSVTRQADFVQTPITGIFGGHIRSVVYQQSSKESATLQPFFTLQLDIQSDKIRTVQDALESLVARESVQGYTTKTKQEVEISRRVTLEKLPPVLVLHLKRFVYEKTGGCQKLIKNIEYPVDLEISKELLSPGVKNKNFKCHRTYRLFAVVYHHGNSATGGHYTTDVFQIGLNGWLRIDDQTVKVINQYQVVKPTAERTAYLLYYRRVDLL

## CCC(NC(=O)CCl)c1ccc(Cl)cc1 (stereo not given)
OTUD6B
  log2 ratio of Biotin-Ahx-Ub-VS probe labelling: 0.0691
OTUD7B
  log2 ratio of Biotin-Ahx-Ub-VS probe labelling: -1.12 (active)
PRPF8
  log2 ratio of Biotin-Ahx-Ub-VS probe labelling: 0.164
PSMD7
  log2 ratio of Biotin-Ahx-Ub-VS probe labelling: -0.0211
UCHL1
  log2 ratio of Biotin-Ahx-Ub-VS probe labelling: -1.12 (active)
UCHL3
  log2 ratio of Biotin-Ahx-Ub-VS probe labelling: 0.495
UCHL5
  log2 ratio of Biotin-Ahx-Ub-VS probe labelling: -0.175
USP10
  log2 ratio of Biotin-Ahx-Ub-VS probe labelling: -0.0683
USP15
  log2 ratio of Biotin-Ahx-Ub-VS probe labelling: -0.0837
USP16
  log2 ratio of Biotin-Ahx-Ub-VS probe labelling: -0.0971
